# PubChem BioAssay (NCI)
# This is part of a sample that, as a whole, favours compounds with a hit. Of some 79,000 tested, about 15% had one in any assay. The source made the active and inactive calls. Cut-off read from the data, not from the text of the source: active = growth inhibition above about 70%; inactive = the rest.
# Assay: NCI Yeast Anticancer Drug Screen. Data for the mlh1 rad18 strain (AID 175)
# Conditions: S. cerevisiae mlh1 rad18 strain growth inhibition; at 50.0 µM; stronger effect = higher value
# Method: Growth inhibition of yeast strains with defined genetic alterations is measured as a screen for potential anti-cancer activity. Selected strains with alterations in DNA damage repair or cell cycle control were exposed to compounds and growth inhibition was measured relative to vehicle treated controls. The strain used in this assay is mlh1 rad18
row,SMILES,growth inhibition
1,Oc1ccc2ccccc2c1C(c1ccccc1)N1CCOCC1 (stereo not given),-15.2% (inactive)
2,CCCOC(=O)CC(=O)OCC,-17.4% (inactive)
3,COc1ccc(-c2cn3c([nH]c(=O)c4cc(Br)ccc43)c2C#N)cc1,16.1% (inactive)
4,Cc1cc(C)c(Br)cc1C,-5.35% (inactive)
5,Cc1cc(Cl)ccc1OC(=O)NC1CCCCC1,30.4% (inactive)
6,N#CC(C(=O)C(=O)Nc1cccc(C(F)(F)F)c1)c1c(Cl)cccc1Cl (stereo not given),2.15% (inactive)
7,CC(c1ccc(O)cc1)c1cc2c(cc1OCCO)OCO2 (stereo not given),99.1% (active)
8,COC1(c2ccc(C)cc2)c2cccc3cccc(c23)C1(O)c1ccc(C)cc1 (stereo not given),9.9% (inactive)
9,CCOC(=O)C12CCCC1(O)N(NC(=O)OC(C)(C)C)C(C)=C2C(=O)OC (stereo not given),-7.5% (inactive)
10,Oc1ccc(-c2ccc(O)cc2O)c(O)c1,14.2% (inactive)
11,CC(=O)N(CCCCNC(=O)C(F)(F)F)CCCNC(=O)C(F)(F)F,-58.5% (inactive)
12,COc1cc(C)n2nnnc2n1,-9.4% (inactive)
13,CN(C)CCN1CCCN(C)CC1,5.4% (inactive)
14,[O-][N+]1=C(c2ccccc2)C(c2ccccc2)C(c2ccccc2)O1 (stereo not given),11.2% (inactive)
15,CCc1nc2c(N)ncnc2o1,11.4% (inactive)
16,COc1ccc(N=C(C)c2c(O)n(-c3ccccc3)[nH]c2=O)cc1,98.5% (active)
17,CCCCCCCCCCCCCCCCCC1=NCC(C)O1 (stereo not given),-10.1% (inactive)
18,CCSCN1CCN(CSCC)CC1,-5.05% (inactive)
19,C1CSC(Sc2nc(SC3=NCCS3)nc(SC3=NCCS3)n2)=N1,-26.4% (inactive)
20,CC1=C(OCCCl)C2CC1C1C(=O)N(c3ccccc3)C(=O)C21 (stereo not given),-4.75% (inactive)

row,SMILES,growth inhibition
1,CCC1(C#N)OC1C (stereo not given),27.4% (inactive)
2,CN(C)CC1CCC2=C(C1=O)C(c1ccccc1)C1=C(CCC(CN(C)C)C1=O)O2 (stereo not given),3.7% (inactive)
3,O=C(O)C#Cc1ccc(Cl)cc1,-13.6% (inactive)
4,COC(=O)/C=C(C)/C=C/c1cc(C(C)=O)c(C)o1,-7.05% (inactive)
5,Nc1ccc2ccc(NS(=O)(=O)N3CCCCC3)cc2c1,50.9% (inactive)
6,COc1cc2oc3cc(=O)cc4oc(-c5ccccc5)cc(c2c2c1CCC(c1ccccc1)O2)c43 (stereo not given),-10.2% (inactive)
7,COc1cc([C@@H]2c3cc4c(cc3[C@H](O)[C@H]3COC(=O)[C@@H]23)OCO4)cc(OC)c1OC,16.2% (inactive)
8,C=C1CCCCCCCCC/C=C/1SCCCSC,-20.2% (inactive)
9,Nc1nnc2nc(CC(=O)Cc3ccccc3)c(CC(=O)Cc3ccccc3)nn12,9.35% (inactive)
10,Cc1c(Cl)cc(Cl)c(N)c1Cl,-15.2% (inactive)
11,Brc1ccccc1-c1nc2ccccc2[nH]1,-2.55% (inactive)
12,CCO/C=C1/C(=O)N(C)c2c1c(=O)n(C)c(=O)n2C,-5.15% (inactive)
13,CCN(CC)C(CC(=O)c1ccccc1)C(=O)c1ccccc1 (stereo not given),49.6% (inactive)
14,COc1nc(NC2OC(CO)C(O)C(O)C2O)c(C(C)=O)c(=O)n1C (stereo not given),12.5% (inactive)
15,CC(O)C1CCCCC1O (stereo not given),-11.3% (inactive)
16,COc1ccc(Cl)cc1NC(=O)Oc1cc2ccccc2cc1C(=O)Nc1ccccc1,-13.8% (inactive)
17,CC1=C(Br)C(=O)C(C(C)C)=CC1=O,0.9% (inactive)
18,CCOC(=O)N1c2ccccc2S(=O)(=O)c2ccccc21,-52.2% (inactive)
19,C/C(CC(=O)Nc1ccc(NC(=O)C/C(C)=N\NC(N)=O)cc1)=N/NC(N)=O,6.75% (inactive)
20,CC(=O)SC1CC2CCC1C2 (stereo not given),15.7% (inactive)
